Data taken from PubChem BioAssay (NCI).
About 83,000 compounds went through this panel and 20% of them were active in at least one assay; those are over-represented in the sample as a whole.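 Compound tested at a single concentration for 48 hours in 96-well plates; a percent growth value below 10 was scored as active.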 A number with no mark means an inactive call. Active and inactive are the calls of the source.

Key:
Test in all cases: NCI-60 one-dose screen, 48 h (100 = growth as untreated, 0 = no growth, -100 = all killed)
Details in all cases: 10 µM
NCI-H23 lung = system: NCI-H23 lung
HOP-62 NSCLC = system: HOP-62 NSCLC
NCI-H460 lung = system: NCI-H460 lung
NCI-H522 lung = system: NCI-H522 lung
A549/ATCC NSCLC = system: A549/ATCC NSCLC
786-0 renal = system: 786-0 renal
COLO 205 colon = system: COLO 205 colon
DU-145 prostate = system: DU-145 prostate
K-562 leukemia = system: K-562 leukemia
MALME-3M melanoma = system: MALME-3M melanoma
MDA-MB-231 breast = system: MDA-MB-231 breast
RXF 393 renal = system: RXF 393 renal
SF-268 CNS = system: SF-268 CNS
SF-295 CNS = system: SF-295 CNS
SF-539 CNS = system: SF-539 CNS
UACC-257 melanoma = system: UACC-257 melanoma
M14 melanoma = system: M14 melanoma
HCT-15 colon = system: HCT-15 colon
NCI-H322M lung = system: NCI-H322M lung

| SMILES | growth (NCI-H23 lung) | growth (HOP-62 NSCLC) | growth (NCI-H460 lung) | growth (NCI-H522 lung) | growth (A549/ATCC NSCLC) | growth (786-0 renal) | growth (COLO 205 colon) | growth (DU-145 prostate) | growth (K-562 leukemia) | growth (MALME-3M melanoma) | growth (MDA-MB-231 breast) | growth (RXF 393 renal) | growth (SF-268 CNS) | growth (SF-295 CNS) | growth (SF-539 CNS) | growth (UACC-257 melanoma) | growth (M14 melanoma) | growth (HCT-15 colon) | growth (NCI-H322M lung) |
| --- | --- | --- | --- | --- | --- | --- | --- | --- | --- | --- | --- | --- | --- | --- | --- | --- | --- | --- | --- |
| COc1cc2cc3c(nc2cc1OC)CCN3Cc1ccc(NC(=O)c2ccc(Cl)c(C(F)(F)F)c2)cc1 | 99.7% | 105% | 107% | 86.6% | 97% | 105% | 109% | 117% | 94.7% | 68.8% | 85.4% | 94.5% | 102% | 92.8% | 81.1% | 86.6% | 104% | 95.8% |  |
| Cc1ccc2oc3nc(C)c(C(=O)NCc4ccccc4)cc3c(=O)c2c1 | 83.8% | 100% | 41.4% | 76.7% | 73.5% | 55.6% | 23.8% | 86.9% | 18.4% |  | 88.8% | 120% | 95.3% | 41.9% | 99.3% | 69.2% | 29% | 78.8% | 76.8% |
| CCN(CC)CCC(CNc1c(C)cnc2cc(Cl)ccc12)c1ccc(Cl)cc1 (stereo unspecified) | 61.3% | 66.2% | 67.7% | 31.7% | 64.7% | 58.2% | -45.5% (active) | 79% | 7.15% (active) | -57.9% (active) | 27.3% |  | 67.5% | 51.4% | -52.3% (active) | -58.3% (active) | -67.3% (active) | 35% | 53.8% |
| C#Cc1ccc(-n2c(/C=C/c3ccc4ccccc4n3)nc3ncccc3c2=O)cc1 | -44.9% (active) |  | -46.3% (active) | -73.9% (active) | -25.8% (active) | 0.1% (active) | -94.9% (active) | -37.6% (active) | 3.17% (active) | -62.9% (active) | -41.2% (active) | -82.5% (active) | -49.5% (active) | -58.3% (active) | -17.6% (active) | -72.9% (active) | -19% (active) | -18.8% (active) | -45.1% (active) |
| COc1ccc(-c2nc(-c3nc4cc(Cl)c(Cl)cc4[nH]3)c3ccccn23)cc1 | 67.5% | -11.7% (active) | 41.5% | 55.9% | 16.8% | 0.945% (active) | 88.4% | 47.5% | 59.8% | 18% | -18.3% (active) | -39.4% (active) | 21% | 13.9% | 8.32% (active) | 63.6% | 70.1% | 76.7% | 48.4% |
| COc1ccc2c(c1)N(CCO)C1=C(C(=O)OC1)C2c1ccc(OC)c(OC)c1 (stereo unspecified) | 46.1% | 39% | 16.9% | -12.4% (active) | 50.4% | 42.2% | 29.7% | 55.6% | 19.8% |  | 68% | 28.2% | 54.3% | 7.46% (active) | 13% | 53.7% | 36.1% | 39.6% | 61.3% |
| O=C1N=NC2=C1c1c3ccccc3c(O)n1CC2 | 96.7% | 91.6% | 110% | -36.3% (active) | 45.1% | 101% | 129% | 121% | 93% | 109% | 107% | 106% | 108% | 99.4% | 94.9% | 8.27% (active) | 93.2% | 113% | 98.9% |
| O=C1/C(=C\c2ccc(Cl)cc2)CN(C(=O)c2ccccc2)C/C1=C\c1ccc(Cl)cc1 | 58.2% | 23.2% | 68.3% | 40.6% | 22.2% | 7.43% (active) | 32.9% | 24.9% | 4.94% (active) | 64.8% | 25% | -22.5% (active) | 26.9% | 1.64% (active) | 61.4% | 67.5% | 2.03% (active) | 10.4% |  |
| O=C(CC(C(=O)c1ccccc1)N1CCOCC1)c1ccccc1 (stereo unspecified) | 97.4% | 106% | 102% | 74.7% | 91.9% | 98.8% | 58.5% | 101% | 40.5% | 101% | 92.7% |  | 97.6% | 92.9% | 96.7% | 93.8% | 101% | 85% | 109% |
| Cc1cc(C)c(CCc2cc(C)c(C)cc2C)cc1C | 98% | 117% | 110% | 95.5% | 99.9% | 108% | 118% | 107% | 94.8% |  | 104% | 117% | 103% | 108% | 105% | 101% | 111% |  | 112% |
| Cc1cccc2c(NCCN(C)C)c3cccc(C(=O)NCCN(C)C)c3nc12 | 6.76% (active) | 4.88% (active) | -13.2% (active) | -43.7% (active) | 16.2% | 14.5% | 0.559% (active) | -20.1% (active) | -24.5% (active) | 7.06% (active) | 5.41% (active) | 8.33% (active) | 11.3% | 7.5% (active) | 11.6% | -20.6% (active) | 11.7% | -46.5% (active) | -5.21% (active) |
| Cn1c(N)c(N=Nc2ccc(S(=O)(=O)Nc3nccs3)cc2)c(=O)n(C)c1=O | 94% | 105% | 109% | 82.2% | 105% | 98.1% | 105% | 106% | 90.2% | 86.8% | 111% | 130% | 103% | 91% | 98.3% | 95.6% | 101% | 110% | 92.9% |
| CCOC(=O)C(NC(=O)C(Cl)Cl)C(O)c1ccccc1 (stereo unspecified) | 102% | 82.8% | 102% | 122% | 117% | 129% | 126% | 102% | 87.5% | 108% | 98.3% | 78.7% | 99.3% | 76.1% | 99.5% | 105% | 92.6% | 117% |  |
| COC(=O)[C@@H]1[C@H](O)[C@H](C)[C@H](O)[C@@](C)(O)/C=C\C=C(C)C(=O)Nc2c(C)c(OC(C)=O)c3c(c2O)C(=O)C(C)=C2OCOC(=C23)C(C)=C[C@@](C)(O)[C@H](O)[C@@H](C)[C@H]1OC(C)=O | 101% | 111% | 127% | 105% | 110% | 95.2% | 112% | 85.5% | 89% | 101% | 98.8% | 104% | 113% | 98% | 100% | 107% | 122% | 74.7% | 125% |
